The values below come from PubChem BioAssay.

Experiment [1] in a line: compound effects on lung adenocarcinoma cell viability – A549, calcein-AM fluorescence, 48 h, basal, profiling panel (AID 1162). The conditions noted are these: higher = more signal.
A short description of experiment [2]: compound effects on differentiated 3T3-L1 adipocyte viability – cell-based, 3T3-L1 adipocytes, calcein-AM fluorescence, 48 h, basal, profiling panel (AID 1163). The conditions noted are these: 3T3-L1 adipocytes viability, higher = more signal.
A short description of experiment [3]: compound effects on hepatocellular carcinoma cell viability – HepG2, calcein-AM fluorescence, 48 h, basal, profiling panel (AID 1164). Conditions: higher = more signal.
The nature of experiment [4]: compound effects on multiple myeloma cell viability – MM1S, calcein-AM fluorescence, 48 h, basal, profiling panel (AID 1165). The conditions noted are these: higher = more signal.
Experiment [5] can be described thus: calcein-AM signal in unstimulated myeloma cells – cell-based, calcein-AM fluorescence, 48 h, PK04 Diversity Set, profiling panel (AID 1166).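 Further: cells grown under basal conditions without added stimulus.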 Conditions: RPMI8226 myeloma viability, higher = more signal.
Experiment [6] can be described thus: JC-1 mitochondrial signal, unstimulated HepG2 cells – cell-based, JC-1 fluorescence, 24 h, 100 nL compound, profiling panel (AID 1167). The conditions noted are these: HepG2 mitochondrial potential, higher = more signal.
Experiment [7] is described as follows: JC-1 mitochondrial signal, unstimulated adipocytes – cell-based, JC-1 fluorescence, 3T3-L1 adipocytes, 24 h, 100 nL compound, profiling panel (AID 1168). The conditions noted are these: JC-1 mitochondrial fluorescence, higher = more signal, called active from +8 up or from −8 down.
Experiment [8] can be described thus: JC-1 mitochondrial signal, unstimulated myeloma cells – cell-based, JC-1 fluorescence, RPMI8226, 24 h, 100 nL compound, profiling panel (AID 1169). Conditions: JC-1 mitochondrial potential fluorescence, higher = more signal.
A short description of experiment [9]: JC-1 mitochondrial signal, unstimulated MM1S myeloma – cell-based, JC-1 fluorescence, 24 h, 100 nL compound, profiling panel (AID 1170). The conditions noted are these: MM1S mitochondrial potential, higher = more signal.
Experiment [10] can be described thus: resazurin metabolic signal in A549 cells – cell-based, resazurin fluorescence, 24 h, PK04 Diversity Set, profiling panel (AID 1171). The conditions noted are these: A549 viability, higher = more signal, called active from +8 up or from −8 down.

Activity calls are given as the source filed them.
Further: test concentration not given here.

For the molecule `COc1ccc(C(O)C2C=CC3C(=O)NC(=O)C3N2Nc2ccccn2)c2ccccc12` (stereo not given), the z-score in experiment [1] is 0.606; in experiment [2] it was -1.17; in [3], 0.384; in experiment [4] it was -0.178; in experiment [5], 0.384; in [6], -1.11. Moreover, the z-score in [7] is 0.296 (inactive); in experiment [8], -0.905; in experiment [9], -0.143; in experiment [10], -0.703 (inactive).
Take `CCOC(=O)[C@H]1C/C=C/C[C@H](C(=O)OCC)C(=O)O[C@H]2[C@@H](OC)O[C@H](CO)[C@@H](OC(=O)Nc3ccc(C#N)cc3)[C@@H]2OC1=O`: the z-score was -2.47 in [1]; 1.37 in experiment [2]; -4.91 in experiment [3]; -3.15 in [4]; -4.11 in experiment [5]; -2.79 in [6]. Moreover, the z-score was 1.14 (inactive) in experiment [7], -0.975 in [8], -2.11 in [9] and -4.98 (inactive) in experiment [10].
Consider `C[C@@H]1ON(c2cccc(C(=O)OC(C)(C)C)c2)[C@H](c2ccc(Br)cc2)[C@H]1C(=O)N1C(=O)OC[C@H]1Cc1ccccc1`, for which the z-score in experiment [1] is 0.407; in [2], -0.941; in experiment [3], -0.0479; in [4], -0.357; in experiment [5], -0.205; in experiment [6] it was -0.344. Moreover, the z-score in experiment [7] was 0.375 (inactive); in experiment [8], 0.0362; in experiment [9], 1.88; in [10] it was 0.319 (inactive).
Take `C=CCC(OC(C)=O)[C@@H]1[C@@H](N(Cc2ccc(-c3ccccc3)cc2)C(=O)Cc2ccc(F)cc2)c2cc(OCCCO)ccc2N1C(=O)c1ccc(-c2ccccc2)cc1` (stereo not given in full): the z-score in experiment [1] was -0.861; in experiment [2], 0.779; in experiment [3], 1.87; in experiment [4], 0.784; in experiment [5], 1.16; in [6] it was 3.77. Moreover, the z-score in experiment [7] was 1.54 (inactive); in experiment [8], -0.714; in experiment [9] it was -0.725; in [10], 1.67 (inactive).
Turning to `COCCOC(=O)N1C(=O)[C@@]2(c3cc(C#CCCO)ccc31)[C@H](c1ccc(OCCO)cc1)N1[C@H](c3ccccc3)[C@H](c3ccccc3)OC(=O)[C@H]1[C@@H]2C(=O)N1CCN(c2ncccn2)CC1`, the z-score is 0.559 in [1]; 0.344 in experiment [2]; 0.479 in experiment [3]; -1.32 in [4]; -0.713 in [5]; 0.503 in experiment [6]. Also, the z-score is -0.138 (inactive) in [7], -0.41 in [8], -1.19 in experiment [9] and 0.253 (inactive) in [10].
With `O=C1O[C@H](c2ccccc2)[C@H](c2ccccc2)N2[C@H]1[C@@H](C(=O)Nc1nc3ccccc3s1)[C@]1(C(=O)Nc3ccc(C#CC4(O)CCCCCC4)cc31)[C@H]2c1ccc(OCCO)cc1`, the z-score in experiment [1] was -0.128; in [2], 1.45; in experiment [3] it was -0.318; in experiment [4] it was -1.89; in [5], -2; in experiment [6] it was -3.77. Also, the z-score in experiment [7] is -0.727 (inactive); in experiment [8], -1.22; in experiment [9] it was -1.41; in experiment [10], 0.634 (inactive).
For the molecule `COCCOC(=O)N1C(=O)[C@@]2(c3cc(C#CC4(O)CCCCCC4)ccc31)[C@H](c1ccc(O)cc1)N1[C@H](c3ccccc3)[C@H](c3ccccc3)OC(=O)[C@H]1[C@@H]2C(=O)Nc1nc2ccccc2s1`, the z-score in [1] was 0.3; in experiment [2], 0.974; in [3], 0.702; in experiment [4], -1.55; in [5], -1.47; in experiment [6] it was -2.78. The z-score in experiment [7] is -1.11 (inactive); in experiment [8] it was -0.876; in experiment [9], 0.18; in experiment [10], -0.006 (inactive).
For `CN(C)CCCNC(=O)[C@@]1(c2ccc([N+](=O)[O-])cc2)CC(=O)N(C2CCCCC2)[C@@H]1c1ccc(CO)cc1I`, the z-score in experiment [1] was -4.33; in experiment [2], 0.184; in experiment [3], -5.13; in experiment [4], -3.86; in experiment [5], -4.36; in experiment [6], -3.14. For the same molecule, the z-score in experiment [7] was 0.499 (inactive); in experiment [8], -0.952; in experiment [9], -2.31; in experiment [10] it was -6.55 (inactive).
Consider `C=CCNC(=O)[C@@H]1[C@H]2C(=O)O[C@H](c3ccccc3)[C@H](c3ccccc3)N2[C@H](c2ccc(OCCO)cc2)[C@@]12C(=O)Nc1ccc(C#CCCO)cc12`, for which the z-score in experiment [1] is -1.11; in [2], 0.422; in [3], 1.27; in experiment [4], -0.563; in experiment [5], 0.256; in experiment [6], 1.1. The z-score was 0.0466 (inactive) in [7], -0.591 in experiment [8], -0.183 in [9] and 0.344 (inactive) in experiment [10].
For the molecule `O=C(NCc1ccccc1)[C@@]1(CCS(=O)(=O)c2ccccc2)N=C(c2ccc(OCCCO)cc2)O[C@H]1c1ccccc1`, the z-score in experiment [1] was 0.364; in [2], -0.153; in experiment [3], -0.203; in experiment [4], -0.335; in [5], -0.672; in experiment [6] it was 1.17. Besides, the z-score is 0.802 (inactive) in [7], -0.935 in [8], -1.58 in [9] and -0.541 (inactive) in [10].
Turning to `COc1cc2c(cc1OC)CN(C(=O)[C@H]1[C@@H]3C(=O)O[C@@H](c4ccccc4)[C@@H](c4ccccc4)N3[C@@H](c3ccc(O)cc3)[C@]13C(=O)Nc1ccc(C#CC4=CCCCC4)cc13)CC2`, the z-score in experiment [1] was -0.59; in experiment [2], 0.474; in experiment [3], 0.679; in experiment [4], -0.35; in experiment [5] it was -2.23; in [6], -0.259. For the same molecule, the z-score in experiment [7] is 2.83 (inactive); in experiment [8], -0.243; in [9], -0.101; in experiment [10], -0.435 (inactive).
On to `CCCCCN1CC=CC23O[C@@H]4/C=C\CCCOC(=O)C4[C@H]2C(=O)N(C(CO)C(C)C)[C@@H]3C1=O` (stereo not given in full), for which the z-score in [1] is -0.436; in experiment [2] it was 0.737; in experiment [3], -1.05; in experiment [4] it was 0.693; in experiment [5], 0.108; in experiment [6], -0.335. Further, the z-score in experiment [7] was -0.0791 (inactive); in [8], 0.0204; in experiment [9], -0.407; in [10], 0.534 (inactive).
Consider `C=CCN1C(=O)[C@]2(O[C@H](CCO)[C@@H]([Si](C)(C)c3ccc(OC)cc3)[C@@H]2C)c2cc(N3CCCCC3=O)ccc21`, for which the z-score in experiment [1] is -1.25; in experiment [2] it was 0.257; in experiment [3] it was -2.15; in experiment [4], -2.54; in experiment [5], -3.82; in [6], -0.61. Further, the z-score was -0.305 (inactive) in experiment [7], -0.982 in experiment [8], -1.63 in [9] and -3.52 (inactive) in experiment [10].
In the case of `COCCOC(=O)N1C(=O)[C@@]2(c3ccccc31)[C@H](c1ccccc1OCCO)N1[C@H](c3ccccc3)[C@H](c3ccccc3)OC(=O)[C@H]1[C@@H]2C(=O)Nc1nc2ccccc2s1`, the z-score in experiment [1] is -0.331; in [2], 0.0264; in [3], -0.271; in experiment [4], -1.39; in [5], -1.54; in experiment [6], -1.51. Besides, the z-score was 1.79 (inactive) in experiment [7], -1.01 in [8], -1.33 in experiment [9] and -1.02 (inactive) in experiment [10].
Take `CC1CC/C=C\[C@H]2OC34C=CCN(c5ccc(Cl)cc5)C(=O)[C@H]3N(CCO)C(=O)[C@]4(C)C2C(=O)O1` (stereo not given in full): the z-score was -0.562 in [1]; 0.594 in experiment [2]; 0.107 in experiment [3]; 0.246 in experiment [4]; 0.0105 in experiment [5]; -0.472 in experiment [6]. Also, the z-score in experiment [7] was -0.54 (inactive); in experiment [8], 0.27; in experiment [9], 2.04; in [10] it was -0.428 (inactive).
